PubChem BioAssay (NCI)
The panel holds about 79,000 compounds, 15% with a hit somewhere; the sample as a whole holds those more often. Active and inactive are the calls of the source. No stated cut-off is given here; in the data, active means growth inhibition above about 70%; inactive means the rest.

Experiments:
[1] = NCI Yeast Anticancer Drug Screen. Data for the rad50 strain (AID 155);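 further: 0% = growth of vehicle-only cultures of the same strain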; details: S. cerevisiae rad50 strain growth inhibition, hits give high values
Summary of the method: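 DNA repair mutant yeast, compound exposure, growth read-out; inhibition is taken relative to vehicle.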

[2] = NCI Yeast Anticancer Drug Screen. Data for the mec2-1 strain (AID 157); details: S. cerevisiae mec2-1 strain, hits give high values
Summary of the method: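 Mutant yeast (mec2-1) grown with compound; growth inhibition relative to vehicle control reported.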

[3] = NCI Yeast Anticancer Drug Screen. Data for the sgs1 mgt1 strain (AID 161);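 further: 0% = growth of cultures given vehicle only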; details: S. cerevisiae sgs1 mgt1 strain, hits give high values
Summary of the method: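 Compounds are added to genetically altered yeast, and growth is compared with cultures given vehicle alone to give percent inhibition.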

[4] = NCI Yeast Anticancer Drug Screen. Data for the cln2 rad14 strain (AID 165);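 further: 0% = growth equal to vehicle treated cultures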; details: S. cerevisiae cln2 rad14 strain, hits give high values
Summary of the method: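 Readout is yeast growth inhibition versus vehicle-treated controls, using a strain with cln2 and rad14 alterations exposed to compound.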

[5] = NCI Yeast Anticancer Drug Screen. Data for the bub3 strain (AID 167); details: S. cerevisiae bub3 mutant strain, hits give high values
Summary of the method: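 In this screen, a yeast mutant lacking normal mitotic checkpoint function is challenged with compound. Relative growth versus vehicle gives the inhibition value.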

[6] = NCI Yeast Anticancer Drug Screen. Data for the mlh1 rad18 strain (AID 175); details: S. cerevisiae mlh1 rad18 strain growth inhibition, hits give high values
Summary of the method: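 Genetically defined yeast (DNA repair-deficient) exposed to compounds; growth inhibition determined relative to vehicle.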

[7] = at 5.0 µM (retest, dose inferred, filed as 0.5)
[8] = at 50.0 µM (retest, dose inferred, filed as 5.0)

Measured: growth inhibition

CCCCc1c2c(nc3c1CCc1cc4cc5c(nc4nc1-3)-c1nc3c(c(CCCC)c1CC5)CCCC3=O)C(=O)CCC2
active: [1]; [7] 71% | [1]; [8] 97% | [1]; at 50.0 µM 97.7% | [2]; [7] 86% | [2]; [8] 97% | [2]; at 50.0 µM 97.2% | [3]; [8] 97% | [3]; at 50.0 µM 98% | [4]; [7] 90% | [4]; [8] 96% | [4]; at 50.0 µM 95.9% | [5]; [7] 97% | [5]; [8] 96% | [5]; at 50.0 µM 97.2% | [6]; [7] 86% | [6]; [8] 96% | [6]; at 50.0 µM 97.3%
inactive: [3]; [7] 54%

CC[C@H]1CN2CCc3cc(OC)c(OC)cc3[C@@H]2C[C@@H]1C[C@H]1NCCc2cc(OC)c(OC)cc21
inactive: [1]; [7] 0% | [1]; [8] 12% | [1]; at 50.0 µM -7.4% | [2]; [7] -10% | [2]; [8] -2% | [2]; at 50.0 µM -4.65% | [3]; [7] 1% | [3]; [8] 3% | [3]; at 50.0 µM 4% | [4]; [7] 1% | [4]; [8] 17% | [4]; at 50.0 µM 7.5% | [5]; [7] 3% | [5]; [8] 0% | [5]; at 50.0 µM 2.55% | [6]; [7] 1% | [6]; [8] 3% | [6]; at 50.0 µM 8.25%

CC(=O)c1ccc([N+](=O)[O-])o1
active: [1]; [8] 98% | [1]; at 50.0 µM 96.5% | [2]; [8] 99% | [2]; at 50.0 µM 92.2% | [3]; at 50.0 µM 91.3% | [4]; [8] 97% | [4]; at 50.0 µM 86.9% | [5]; [8] 99% | [5]; at 50.0 µM 92.5% | [6]; [8] 99% | [6]; at 50.0 µM 98.4%
inactive: [1]; [7] 19% | [2]; [7] 22% | [3]; [7] 11% | [3]; [8] 61% | [4]; [7] 0% | [5]; [7] 21% | [6]; [7] 38%

N#CC(O)C(Br)(Br)Br (stereo not given)
inactive: [1]; [7] -3% | [1]; [8] 61% | [2]; [7] -3% | [2]; [8] 38% | [3]; [7] -4% | [3]; [8] 46% | [4]; [7] 6% | [4]; [8] 18% | [4]; at 50.0 µM 21.9% | [5]; [7] -1% | [5]; [8] 69% | [6]; [7] 1%
active: [1]; at 50.0 µM 82.7% | [2]; at 50.0 µM 74.3% | [3]; at 50.0 µM 83.3% | [5]; at 50.0 µM 84.7% | [6]; [8] 72% | [6]; at 50.0 µM 86%

CCC(=C(c1ccc(OCCN(C)C)cc1)c1cccc(O)c1)c1ccccc1 (mixture of isomers)
inactive: [1]; [7] 34% | [2]; [7] 10% | [2]; at 50.0 µM 62% | [3]; [7] 44% | [4]; [7] 34% | [5]; [7] 23% | [6]; [7] 64%
active: [1]; [8] 97% | [1]; at 50.0 µM 86% | [2]; [8] 99% | [3]; [8] 98% | [3]; at 50.0 µM 96.5% | [4]; [8] 97% | [4]; at 50.0 µM 76.9% | [5]; [8] 99% | [5]; at 50.0 µM 76.5% | [6]; [8] 98% | [6]; at 50.0 µM 94%

CCCCCCCC/C=C\CCCCCCCC(=O)NCC[N+](C)(C)C
inactive: [1]; [7] 48% | [2]; [7] 17% | [3]; [7] 53% | [4]; [7] 10% | [6]; [7] 10%
active: [1]; [8] 99% | [1]; at 50.0 µM 99.2% | [2]; [8] 100% | [2]; at 50.0 µM 99.7% | [3]; [8] 99% | [3]; at 50.0 µM 99.7% | [4]; [8] 99% | [4]; at 50.0 µM 97.4% | [5]; [7] 83% | [5]; [8] 100% | [5]; at 50.0 µM 99.3% | [6]; [8] 99% | [6]; at 50.0 µM 99.5%

O=Cc1c(O)ccc2ccccc12
inactive: [1]; [7] 12% | [2]; [7] 8% | [3]; [7] 11% | [4]; [7] 6% | [5]; [7] 2% | [6]; [7] 17%
active: [1]; [8] 99% | [1]; at 50.0 µM 99.2% | [2]; [8] 98% | [2]; at 50.0 µM 99.4% | [3]; [8] 99% | [3]; at 50.0 µM 99.2% | [4]; [8] 99% | [4]; at 50.0 µM 99% | [5]; [8] 98% | [5]; at 50.0 µM 99.5% | [6]; [8] 98% | [6]; at 50.0 µM 99.2%

CC(C)C1=CC23CCC4C(C)(C(=O)O)CCCC4(C)C2CC1c1c(O)ccc(O)c13 (stereo not given)
inactive: [1]; [7] 30% | [3]; [7] 51% | [4]; [7] 28% | [5]; [7] 31%
active: [1]; [8] 98% | [1]; at 50.0 µM 99.3% | [2]; [7] 75% | [2]; [8] 100% | [2]; at 50.0 µM 99.3% | [3]; [8] 99% | [3]; at 50.0 µM 99.3% | [4]; [8] 98% | [4]; at 50.0 µM 99.2% | [5]; [8] 99% | [5]; at 50.0 µM 99.2% | [6]; [7] 81% | [6]; [8] 99% | [6]; at 50.0 µM 99%

C/C(=N\NC(=S)NC12CC3CC(CC(C3)C1)C2)c1ccccn1
active: [1]; [8] 95% | [1]; at 50.0 µM 97% | [2]; [8] 97% | [2]; at 50.0 µM 97.9% | [3]; [8] 98% | [3]; at 50.0 µM 98% | [4]; [8] 93% | [4]; at 50.0 µM 94.7% | [5]; [8] 97% | [5]; at 50.0 µM 97.1% | [6]; [8] 97% | [6]; at 50.0 µM 97.3%
inactive: [1]; [7] 5% | [2]; [7] 3% | [3]; [7] 6% | [4]; [7] -5% | [5]; [7] 0% | [6]; [7] -7%

CCCCN(CC(O)c1ccc(Cl)cc1)c1ccccc1 (stereo not given)
inactive: [1]; [7] -1% | [2]; [7] -2% | [3]; [7] -6% | [4]; [7] 1% | [5]; [7] 1% | [6]; [7] 1%
active: [1]; [8] 99% | [1]; at 50.0 µM 98.8% | [2]; [8] 99% | [2]; at 50.0 µM 98.8% | [3]; [8] 98% | [3]; at 50.0 µM 98.8% | [4]; [8] 93% | [4]; at 50.0 µM 98.5% | [5]; [8] 98% | [5]; at 50.0 µM 95% | [6]; [8] 99% | [6]; at 50.0 µM 96.7%
